Data on 30 compounds can be found in PubChem BioAssay AID2551 (National Center for Advancing Translational Sciences (NCATS), 2010).

The structures appear in SMILES notation. About 17,000 (5.5%) of roughly 310,000 compounds were called active. About 11% were inconclusive and are not listed. Calls follow the shape of the dose curve; as a rule, active = well fitted inhibition curve with a large enough effect; inconclusive = small, poorly fitted or top-dose-only effect, or effect the other way; inactive = no such curve, though single readings can be large or run the other way. This excerpt belongs to a sample that is enriched for actives.
% is scaled to controls: 0 for no effect and ±100 for the full control effect; potency is read from the fitted curve at half-maximal effect.

In this assay the target is Nuclear receptor ROR-gamma (Mus musculus) (UniProt P51450). The experiment in a line: qHTS for inhibitors of ROR gamma transcriptional activity. Also: nearly all actives have a fitted effect of over 60% in size. The settings on record: Drosophila S2 Gal4-RORgamma UAS-luciferase reporter, 20 h; series mostly up to 53.6 µM; activity change, negative = inhibition: at the top concentration. Summed up: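 Stable Schneider cell line, Gal4 DNA-binding domain fused to ROR gamma, UAS-luciferase. Cmpd 1 hr RT → CuSO4 700 uM final → 20 hr RT → luciferase reagent 10 min → luminescence.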
Chain of Nuclear receptor ROR-gamma (Mus musculus) (P51450 whole entry, looked up, the tested form may be a part): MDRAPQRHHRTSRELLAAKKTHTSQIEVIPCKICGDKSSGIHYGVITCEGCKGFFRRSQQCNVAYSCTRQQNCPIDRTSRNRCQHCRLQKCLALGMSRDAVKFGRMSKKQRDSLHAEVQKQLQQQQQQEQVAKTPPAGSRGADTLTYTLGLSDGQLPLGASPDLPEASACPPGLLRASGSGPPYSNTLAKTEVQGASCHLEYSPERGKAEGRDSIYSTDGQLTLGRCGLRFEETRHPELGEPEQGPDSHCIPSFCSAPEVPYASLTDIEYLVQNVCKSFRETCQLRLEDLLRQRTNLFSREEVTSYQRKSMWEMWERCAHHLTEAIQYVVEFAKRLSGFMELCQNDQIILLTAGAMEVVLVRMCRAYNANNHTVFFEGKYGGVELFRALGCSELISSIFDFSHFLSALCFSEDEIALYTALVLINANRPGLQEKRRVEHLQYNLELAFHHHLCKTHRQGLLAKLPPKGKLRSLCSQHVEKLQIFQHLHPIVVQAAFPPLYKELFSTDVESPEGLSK
On to `CC(=O)Nc1ccc(NC(=O)C2CCCN(S(=O)(=O)c3ccc(Cl)cc3)C2)cc1` (stereo not given), for which the “activity change, negative = inhibition” value was -12.4% (inactive).

For the compound `Cc1ccc(CNC(=O)[C@@H](NC(=O)Cc2ccccc2)C(C)C)cc1`, the “activity change, negative = inhibition” value is 2.05% (inactive).

Consider `N#Cc1ccccc1NC(=O)c1ccc2c(c1)OCO2`, for which the “activity change, negative = inhibition” value was -0.235% (inactive).

Regarding `O=C(CC1C(=O)NCCN1C(=O)c1ccc([N+](=O)[O-])cc1)Nc1cccc(Cl)c1` (stereo not given), the “activity change, negative = inhibition” value was -1.47% (inactive).

As to `Cc1ccc2nc(SCC(=O)NC3CCCC3)[nH]c2c1`, the “activity change, negative = inhibition” value was 4.15% (inactive).

As for `CCc1cc(=O)oc2c(C)c(OCC(=O)NCCN3CCOCC3)ccc12`, the “activity change, negative = inhibition” value was -18% (inactive).

`COCCNC(=O)COc1ccc(N(C)S(=O)(=O)c2ccc3ccccc3c2)cc1`: the “activity change, negative = inhibition” value is -0.588% (inactive).

For the compound `CCCCOc1ccc(C(=O)NCc2ccncc2)cc1`, the “activity change, negative = inhibition” value was 15.1% (inactive).

In the case of `CCOc1ccccc1N1C(=O)CC(Sc2nccc(C)n2)C1=O` (stereo not given), the Potency was 25.1 µM (active).

`COC(=O)C1(O)CC(C(C)C)=NN1C(=O)c1ccc(Cl)cc1` (stereo not given): the Potency is 10 µM (active).

Regarding `O=C1c2ccccc2NC(c2ccc(-c3cccc(Cl)c3)o2)N1O` (stereo not given), the Potency is 11.2 µM (active).

Take `Brc1ccc(-c2csc(N/N=C/c3cccnc3)n2)cc1`: the “activity change, negative = inhibition” value is 9.48% (inactive).

Take `Cn1c(=O)c2c(nc(NCCNC(=O)c3ccco3)n2Cc2ccccc2F)n(C)c1=O`: the “activity change, negative = inhibition” value is 16.6% (inactive).

For the compound `CC1CN(S(=O)(=O)c2cccc(C(F)(F)F)c2)CN1C(=O)N1CCOCC1` (stereo not given), the “activity change, negative = inhibition” value was -13.4% (inactive).

As to `CCCCNC(=O)CN1C(=O)NC(Cc2ccccc2)(Cc2ccccc2)C1=O`, the “activity change, negative = inhibition” value was 1.1% (inactive).

`O=C(N/C(=C\c1ccc([N+](=O)[O-])cc1)C(=O)N1CCOCC1)c1cccc(Br)c1`: the “activity change, negative = inhibition” value was 18.2% (inactive).

For the compound `Cc1nc2cc(C(F)(F)F)ccc2n1CCNc1nc(-c2cc(Cl)c(N)c(Cl)c2)cs1`, the Potency was 17.8 µM (active).

Turning to `CC(C)(C)c1cc[n+](-c2[nH]c(=O)sc2/C=N/N=C(\[O-])c2ccccc2)cc1`, the “activity change, negative = inhibition” value is -9.35% (inactive).

`CCOC(OCC)c1ccc(/C=C\c2nccc(N)n2)cc1`: the “activity change, negative = inhibition” value is -4.15% (inactive).

As for `COc1cc(/C=N/O)ccc1OCc1ccc([N+](=O)[O-])cc1`, the “activity change, negative = inhibition” value was -23% (inactive).

For the compound `Cc1ccnc(NC(=O)CCCOc2ccccc2)c1`, the “activity change, negative = inhibition” value was 3.66% (inactive).

For the compound `O=C(NCCc1ccccn1)c1nc(Cn2cc([N+](=O)[O-])cn2)no1`, the “activity change, negative = inhibition” value is -0.758% (inactive).

On to `COCCn1c(=S)[nH]c2cc(C(=O)NCCc3ccc(OC)c(OC)c3)ccc2c1=O`, for which the “activity change, negative = inhibition” value was -10.7% (inactive).

In the case of `O=C(NC1CCCCC1)c1cc([N+](=O)[O-])ccc1N1CCOCC1`, the “activity change, negative = inhibition” value was -0.845% (inactive).

With `O=[N+]([O-])c1cccc2ncccc12`, the “activity change, negative = inhibition” value is 24.3% (inactive).

In the case of `CCC(C)(C)NC(=O)C(c1ccc(OC)cc1)N(C(=O)CCC(=O)Nc1cc(C)on1)c1ccc(OC)cc1OC` (stereo not given), the “activity change, negative = inhibition” value was 40.9% (inactive).

For the compound `CCOC(=O)CC1COCCN1C(=O)c1cc(COc2ccc(F)c(F)c2)on1` (stereo not given), the “activity change, negative = inhibition” value was 39.5% (inactive).

Turning to `COc1cc(NC(=O)CN2C(=O)NC(C)(c3ccc(OC(F)F)cc3)C2=O)cc(OC)c1OC` (stereo not given), the “activity change, negative = inhibition” value was 44% (inactive).

Take `Cc1[nH]c(C)c(S(=O)(=O)N2CCN(c3cccc(C(F)(F)F)c3)CC2)c1C(=O)N1CCCCC1`: the “activity change, negative = inhibition” value was -4.17% (inactive).

`CCOC(=O)c1c(NC(=O)CCC(=O)NCc2ccco2)sc2c1CCCC2`: the “activity change, negative = inhibition” value was -15.2% (inactive).
